Active and inactive are the calls of the source. The call rests on the fitted dose curve.
Assay: G protein-coupled receptor (GPCR) small molecule agonists, calcium flux assay: HEK293 wild type cell line counter screen (AID 1920065)
Settings: HEK293 WT calcium flux, fluorescence, agonist mode; series mostly up to 57.6 µM; activation: at the top concentration
From the text: U.S. Tox21 Program National Center for Advancing Translational Sciences [NCATS] Division of Preclinical Innovation [DPI] U.S. Environmental Protection Agency [EPA] National Institutes of Environmental Health Sciences [NIEHS] National Toxicology Program [NTP] U.S. Food and Drug Administration [FDA] Assay overview: The increased intracellular calcium release that occurred upon G protein-coupled receptor (GPCR) activation led to the frequent use of calcium flux assays to detect GPCR activation. For the purpose of studying and screening compounds that may activate GPCR, receptor-overexpressing models were typically generated using Hek293 wild-type (WT) cells. In order to eliminate the compounds that may have induced calcium release for non-specific activation, a counter-assay utilizing calcium flux on Hek293 WT cells was performed. The data were formulated in order to serve as a control for any calcium flux detection utilizing Hek293 cells with either GPCR overexpression or gene modification. The procurement of Hek293 WT cells from ATCC. Fluorescence intensity can be utilized to determine the activation of the compound in a calcium flux assay. As a counter control, this cell line was utilized to screen the Tox21 10K compound library.
Assay Protocol Summary: Hek293 cells were dispensed at 1500cells/4uL/well in 1536-well black wall/clear bottom plates using a multidrop dispenser. After the assay plates were incubated at a 37 C/5% CO2 incubator for 18 hours, 4 uL of Calcium Dye Solution was added to each well. The plates were incubated at 37 C for 1 hour. For agonist mode, 23 nL of compounds dissolved in DMSO, positive control (ATP) or DMSO only was transferred to the assay plate by a pin tool station. The fluorescence intensity in the plates was measured using FDSS 7000EX kinetic plate reader with a filter set of Ex/Em=480/540 for 3 min at 1 sec intervals. Each test compound was measured at 15 concentrations and in triplicates.
On the % scale 0 is the no-effect control and ±100 the full control effect.

Compound	activation
CC(C)[N+](=O)[O-]	0.0301% (inactive)
Fc1cccc(Cl)c1CCl	-0.276% (inactive)
CCOC(=O)C(Cl)C(C)=O (stereo not given)	8.73% (inactive)
O=c1[nH]c2ccccc2n1C1CCNCC1	-0.68% [at 26.5 µM] (inactive)
CCC[CH2][Sn]([CH2]CCC)([CH2]CCC)[CH2]CCC	3.93% (inactive)
CCCN(CC)CC1COC2(CCC(C(C)(C)C)CC2)O1 (stereo not given)	1.79% (inactive)
NCC1(CC(=O)O)CCCCC1	0.368% [at 26.5 µM] (inactive)
Brc1ccc(Oc2ccc(Br)cc2Br)c(Br)c1	0.726% (inactive)
CC1=C2C[C@H]3[C@@H](CC=C4C[C@@H](O)CC[C@@]43C)[C@@H]2CC[C@]12O[C@@H]1C[C@H](C)CN[C@H]1[C@H]2C	0.649% [at 26.5 µM] (inactive)
CCCN(CC1CC1)c1c([N+](=O)[O-])cc(C(F)(F)F)cc1[N+](=O)[O-]	0.336% (inactive)
COP(=O)(OC)Oc1ccc([N+](=O)[O-])cc1	-0.345% (inactive)
Cc1nc2ccccc2c(=O)n1-c1ccccc1Cl	0.0383% (inactive)
O=[N+]([O-])C(Br)(CO)CO	-0.0867% (inactive)
O=C(O)c1cc(I)cc(I)c1I	1.92% (inactive)
CCCCCCCCCCCCN=C(N)N	0.159% [at 2.04 µM] (inactive)
O=C(Cl)c1ccc(Cl)cc1	-0.876% (inactive)
CCC1(c2ccccc2)C(=O)N(COC)C(=O)N(COC)C1=O	-0.121% [at 26.5 µM] (inactive)
CCOc1ccc(C(C)(C)COCc2cccc(Oc3ccccc3)c2)cc1	0.413% (inactive)
Cc1cc(C2CC2)nc(Nc2ccccc2)n1	-1.37% (inactive)
Oc1ccc2[nH]cc(CCCCN3CC=C(c4ccccc4)CC3)c2c1	0.577% [at 26.5 µM] (inactive)

Compound	activation
CCC1(CCC(C)C)C(=O)NC(=O)NC1=O	-0.335% (inactive)
NC1CCC(CC2CCC(N)CC2)CC1 (stereo not given)	-1.98% (inactive)
C[C@]12CC[C@@H](O)C[C@@H]1CC[C@@H]1[C@@H]2CC[C@]2(C)C(=O)CC[C@@H]12	0.531% (inactive)
COc1ccc2c(c1OC)CN1CCc3cc4c(cc3C1C2)OCO4 (stereo not given)	-0.273% [at 26.5 µM] (inactive)
C=CC(=O)N(C)C	0.0166% (inactive)
CC(O)CCl (stereo not given)	0.362% (inactive)
CCCC[N+](CCCC)(CCCC)CCCC	-0.258% (inactive)
C(COCC1CO1)OCC1CO1 (stereo not given)	-1.32% (inactive)
CCNc1nc(NC(C)C(C)C)nc(SC)n1 (stereo not given)	0.0897% (inactive)
ClCBr	-0.218% (inactive)
[Cl-].[Cl-].[Cl-].[Yb+3]	-0.164% (inactive)
CC(Cc1ccc(OCC(=O)O)cc1)NCC(O)c1csc(C(F)(F)F)n1 (stereo not given)	-0.055% (inactive)
CON(C)C(=O)Nc1ccc(Br)cc1	0.0703% (inactive)
Cl/C=C\Cl	0.342% (inactive)
O=[N+]([O-])c1c(Cl)c(Cl)cc(Cl)c1Cl	-1.54% (inactive)
C=CCC1=C(C)[C@@H](OC(=O)[C@@H]2[C@@H](C=C(C)C)C2(C)C)CC1=O	-1.74% (inactive)
Oc1cc(Cl)cc(Cl)c1	0.0385% (inactive)
CN(C)C(=S)[S-].CN(C)C(=S)[S-].[Cu+2]	0.103% [at 11.8 µM] (inactive)
ClCCCCBr	-0.0027% (inactive)
CCCCCCCCP(=O)(O)O	0.23% (inactive)
